Assay outcomes: PubChem BioAssay, several laboratories
NALP3 yeast inh – blocks the NALP3 inflammasome reconstituted in yeast; Yeast reconstituted NLRP3/ASC/caspase-1, beta-gal luminescence, 24 h; hit rate 0.39% among 330,000; inhibition, % at 10 µM; AID 2825;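 active = inhibition of 50% or more; inactive = inhibition below 50%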
tim10-1 inh – inhibits growth of tim10-1 mutant yeast; S. cerevisiae tim10-1 ts strain growth, BacTiter-Glo, 24 h; inhibition, % at 20 µM; hit rate 2.2% among 330,000;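 active = inhibition of at least 40%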;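 note: mutant grown at 25 °C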
CR mimetic SO – lowers age-related superoxide in aged yeast cells. hit rate 0.18% among 330,000. AID 2690. superoxide response (% of plate mean), % at 10 µM. S. cerevisiae aged cells, superoxide DHE fluorescence; hits give low values;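 active = superoxide response under a set limit, about three screen SD below normal, cut at about 65% in these data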;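 note: yeast aged for seven days with compound at 30 °C before DHE staining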
TIM10 inh – inhibits growth of TIM10 yeast strain. S. cerevisiae TIM10 strain growth, BacTiter-Glo luminescence, 24 h. inhibition, % at 10 µM. hit rate 1.4% among 330,000. AID 463195;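 active = inhibition of 40% or more at the single tested concentration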;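 note: wild-type TIM10 isogenic control strain grown at permissive 25 °C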
tim23-1 inh – inhibits growth of tim23-1 mutant yeast. S. cerevisiae tim23-1 growth, BacTiter-Glo luminescence, 24 h. inhibition, % at 20 µM. hit rate 1.3% among 330,000;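 active = growth inhibition of the mutant yeast at or above 50%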;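 note: temperature-sensitive mutant grown at 25 °C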
tim10-1 conf – confirmation of tim10-1 mutant yeast growth inhibitors. hit rate 56% among 7,400. inhibition, % at 20 µM. AID 463213. shares compounds with tim10-1 inh. S. cerevisiae tim10-1 ts strain growth, BacTiter-Glo, 24 h;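 active = inhibition of yeast growth at or above a set limit in either of two repeat tests at 20 µM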;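 note: tim10-1 mutant grown at permissive 25 °C to find synthetic lethal compounds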
Each line names hits and unclear results; the compound was inactive in the other large screens (follow-up assays come after a bar, where shown). The list is not random: actives were taken first. Their share in the collection is about 3.8%.

N#Cc1c(N2CCCC(O)C2)nc(N)c2c(N)nc3c(c12)CC(=O)N3C12CC3CC(CC(C3)C1)C2 (configuration not stated)	tim10-1 inh 50 | tim10-1 conf 33
O=C(CN1C(=O)NC2(CCCC2)C1=O)OCCOc1ccc(Cl)cc1Cl	none
CC(C)(Cc1ccccc1)NC(=O)C(=O)c1cn(CC(=O)N2CCOCC2)c2ccccc12	none
O=C(CN1C(=O)/C(=C/c2ccccc2)SC1=S)N1CCN(CCc2ccccn2)CC1	tim10-1 inh 42 | tim10-1 conf inactive
Cc1ccccc1OCC(=O)Nc1ccc(S(=O)(=O)N2CCCC2)cc1	tim10-1 inh 49.4 | tim10-1 conf 37.1
CC(NC(=O)c1ccc([N+](=O)[O-])cc1Cl)C1CC2CCC1C2 (configuration not stated)	none
CCOC(=O)N1CCN(S(=O)(=O)c2ccc(C(=O)NNc3nc4cc(C)cc(C)c4s3)cc2)CC1	tim10-1 inh 42 | tim10-1 conf inactive
CCOc1ccc(C(=O)O/N=C(\N)c2ccc([N+](=O)[O-])cc2)cc1OCC	none
Cc1onc(-c2ccccc2)c1C(=O)Nc1sc2c(c1C#N)CCC2	tim10-1 inh 41 | tim10-1 conf 42
COc1ccc(/C=N/Nc2nnc(-c3ncc[nH]3)c3ccccc23)cc1	none
O=C1CCSc2ccc(Cl)cc2N1Cc1ccc(Cl)cc1	tim10-1 inh 45.5 | tim10-1 conf inactive
Cc1ccc(-c2nc3cc(C)ccc3o2)cc1	none
C=C(C)CNC(=S)NNC(=O)c1ccncc1	none
O=C(Cc1ccc(O)cc1)NCCNC(=S)NCc1ccccc1	none
COc1ccc(CN(C)S(=O)(=O)c2ccc3c(c2)OCCO3)cc1	tim10-1 inh 47.5 | tim10-1 conf inactive
COc1ccc(C(=O)NC(=S)Nc2ccccc2N2CCOCC2)cc1Br	none
O=C(NC(=S)Nc1ccccc1O)c1ccc(Cl)cc1Cl	tim10-1 inh 43 | tim10-1 conf inactive
C=CCNS(=O)(=O)c1nc(C)c(Cl)c(C)c1C#N	none
CO/N=C/c1ccc(Oc2ccc([N+](=O)[O-])cc2[N+](=O)[O-])c(OC)c1	tim10-1 inh 44 | tim10-1 conf 34
O=C(c1ccco1)N1CCCC(c2nc3c(nnn3Cc3cccc(Cl)c3)c(=O)[nH]2)C1 (configuration not stated)	tim10-1 inh 52.7 | tim10-1 conf inactive
Cc1cc(C)cc(OCC(=O)N2N=C(C(F)(F)F)CC2(O)C(C)(C)C)c1 (configuration not stated)	tim10-1 inh 46 | tim10-1 conf 34
Cc1ccc2c(c1)Oc1ccc([N+](=O)[O-])cc1C(=O)N2	none
COc1cc(Nc2nc3ccccc3nc2NS(=O)(=O)c2ccc([N+](=O)[O-])cc2)cc(OC)c1OC	tim10-1 inh 45.8 | tim10-1 conf 34.6
COc1ccccc1OCC(=O)Nc1ccc(S(=O)(=O)N2CCCCCC2)cc1	none
N#Cc1ccc(C(=O)NC23CC4CC(CC(C4)C2)C3)cc1	tim10-1 inh 41 | tim10-1 conf inactive
CCOc1ccccc1C=Nc1ccccc1C(=O)Nc1ccccc1	tim10-1 inh 45.5 | tim10-1 conf inactive
COCCCNC(=O)CSc1nc2cc(C(=O)NCCOC)ccc2c(=O)n1Cc1ccc2c(c1)OCO2	none
COc1cc2ccccc2cc1C(=O)N(CCN(C)C)c1nc2ccc(C)cc2s1	tim10-1 inh 42 | tim10-1 conf inactive
COc1ccccc1CNC(=O)c1ccc(CS(=O)(=O)c2ccc(C)cc2)o1	none
Cc1cc(C)c(OCC(=O)Nc2ccccc2N2CCOCC2)c(C)c1	tim10-1 inh 46 | tim10-1 conf 32
O=C(NC1CCCC1)c1sc(=S)n2c1[nH]c(=O)c1ccccc12	tim10-1 inh 47 | tim10-1 conf inactive
COc1ccc(-c2csc(CCn3nc(C)cc3C)n2)cc1	tim10-1 inh 41 | tim10-1 conf 35
COc1cccc(NC(=S)Nc2cc(C)cc(C)n2)c1	none
O=C(NCCN1CCOCC1)c1ccc(Cl)c([N+](=O)[O-])c1	none
CC1(C)CC(=O)c2sc(NC(=O)CCS(=O)(=O)c3ccccc3)nc2C1	tim10-1 inh 46.0 | tim10-1 conf 37.2
Cc1csc(NC(=O)c2ccc3c(=O)n4c(nc3c2)CCCCC4)n1	none
CCn1c(SC(C)C)nnc1-c1cc(-c2ccccc2)sc1N	tim10-1 inh 46 | tim10-1 conf 38
CCc1ccc2c(c1)C1(C(=O)N2)N2CCCC2C(C(=O)c2ccc3ccccc3c2)C12C(=O)Nc1ccccc12 (configuration not stated)	none
O=C(c1ccccc1)N1CCCCC(Sc2nnc3ccccn23)C1=O (configuration not stated)	none
